The values that follow come from PubChem BioAssay AID2283221 (EPA ToxCast).

Results filed as inconclusive are left out. The source made the active and inactive calls. How the source made its calls: active means hit-call score of the fitted dose curve at least 0.9, where 1 is the maximum; inconclusive means response in the unintended direction; inactive means score below 0.9.

The assay concerns the target human Spleen Associated Tyrosine Kinase (Syk), SYK (gene 6850) (UniProt P43405). The assay can be described thus: NVS_ENZ_hSyk: NovaScreen (NVS) Enzymatic Assay for human Spleen Associated Tyrosine Kinase (Syk). On the procedure: NVS_ENZ_hSyk is a biochemical, single-readout assay that uses extracted gene-proteins in a cell-free assay. Measurements were taken 1 hour after chemical dosing in a 96-well plate.NVS_ENZ_hSyk is one of one assay component(s) measured or calculated from the NVS_ENZ_hSyk assay. It is designed to make measurements of enzyme activity, a form of enzyme reporter, as detected with fluorescence intensity signals by Fluorescence and electrophoretic mobility shift technology.Data from the assay component NVS_ENZ_hSyk was analyzed into 1 assay endpoint. This assay endpoint, NVS_ENZ_hSyk, was analyzed in the positive analysis fitting direction relative to DMSO as the negative control and baseline of activity. Using a type of enzyme reporter, loss-of-signal activity can be used to understand changes in the enzymatic activity as they relate to the gene SYK. Furthermore, this assay endpoint can be referred to as a primary readout, because this assay has produced […] where this one serves a enzymatic activity function. To generalize the intended target to other relatable targets, this assay endpoint is annotated to the kinase intended target family, where the subfamily is non-receptor tyrosine kinase.
Binding assays used specific radioligands (tritiated, iodinated) with non-radioactive competitive displacement ligands in agonist or antagonist protocols (as indicated) and various reference compounds and inhibitors to titrate specific binding to receptors and transporters. Most enzyme assays (CYPs, kinases, phosphatases, proteases, HDACs) used recombinant protein and specific substrates (fluorescence mostly, some colorimetric and radioactive) and inhibitors, followed by a biochemical separation of substrate and product. All assays for the biochemical HTS were initially run in duplicate at a single concentration (10 uM for CYP450 assays and 25 uM for all others). Assay-chemical combinations meeting a pre-defined threshold (e.g., 30% inhibition and other criteria defined below) were then run in singleton concentration-response format with maximum concentration of 20 uM for CYPs and 50 uM for all others. Each assay was run with positive and negative controls, and concurrent controls on every plate. The follow-up (secondary) screen tested active chemical-pairs in concentration series, as well as a few additional assays not tested in the primary screen, some selected negative inactives, and several cases re-run in the concentration series for confirmatory purposes.
Regarding `S=C(S)NCCNC(=S)S.[Mn+2].[S-]C([S-])=NCCN=C([S-])[S-].[Zn+2]`, the AC50 is 9.71 µM (active).

`COP(N)(=O)SC` (configuration not stated): the call was inactive.

As for `O=C(O)C1(C(=O)Nc2ccc(Cl)cc2Cl)CC1`, the concentration at half-maximal activity (AC50) was 15.4 µM (active).

As for `CCNc1nc(Cl)nc(NC(C)C)n1`, the outcome was inactive.

`CNc1cnn(-c2cccc(C(F)(F)F)c2)c(=O)c1Cl`: the outcome was inactive.

`CC[C@H](C)[C@H]1O[C@]2(C=C[C@@H]1C)C[C@@H]1C[C@@H](C/C=C(\C)[C@@H](O[C@H]3C[C@H](OC)[C@@H](O[C@H]4C[C@H](OC)[C@@H](NC)[C@H](C)O4)[C@H](C)O3)[C@@H](C)/C=C/C=C3\CO[C@@H]4[C@H](O)C(C)=C[C@@H](C(=O)O1)[C@]34O)O2`: the molecule was called inactive.

`CCOCN(C(=O)CCl)c1c(C)cccc1CC`: the call was inactive.
